Where “and” joins values, the source holds several entries; their conditions need not be identical. Equal entries are not always repeated. Records with an inconclusive call do not appear. Entries that show only a call come without a potency. Values without a mark were called inactive. Calls of active or inactive are those of the source. Calls come from the whole dose curve; as a rule, active = well fitted curve in the direction sought with a large enough effect in the repeat runs; inconclusive = weak or mixed curves; inactive = no such curve, though single readings can be large; an effect the other way counts as inactive or inconclusive.
Columns and labels:
[1] = target: Cytochrome P450 1A2 (Homo sapiens) (UniProt P05177); experiment: Cytochrome P450 Family 1 Subfamily A Member 2 (CYP1A2) small molecule antagonists: luciferase reporter qHTS assay (AID 1671199); for activity change, negative = inhibition: series mostly up to about 120 µM
Cytochrome P450 1A2 (Homo sapiens), sequence (P05177 whole entry, looked up): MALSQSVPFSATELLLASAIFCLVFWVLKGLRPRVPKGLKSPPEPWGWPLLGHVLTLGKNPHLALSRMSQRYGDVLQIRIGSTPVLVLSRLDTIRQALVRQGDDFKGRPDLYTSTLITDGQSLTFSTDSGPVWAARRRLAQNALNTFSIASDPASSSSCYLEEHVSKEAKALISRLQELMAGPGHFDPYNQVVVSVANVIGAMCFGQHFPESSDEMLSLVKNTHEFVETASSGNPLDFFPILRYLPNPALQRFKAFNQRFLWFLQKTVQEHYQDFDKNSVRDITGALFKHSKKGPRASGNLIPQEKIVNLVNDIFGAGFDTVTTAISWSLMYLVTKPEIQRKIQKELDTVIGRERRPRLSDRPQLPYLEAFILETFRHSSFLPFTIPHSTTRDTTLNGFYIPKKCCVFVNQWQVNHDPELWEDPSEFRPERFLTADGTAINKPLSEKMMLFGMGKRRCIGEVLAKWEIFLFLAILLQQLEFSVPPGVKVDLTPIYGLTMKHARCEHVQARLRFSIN
Summary of the method: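 P450-Glo CYP1A2, 1536-well qHTS: enzyme/proluciferin substrate + cpd (DMSO), 10 min RT; NADPH regen, 1 h RT; detection reagent, 20 min; luminescence, RLU.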

[2] = target: Voltage-gated inwardly rectifying potassium channel KCNH2 (Homo sapiens) (UniProt Q12809); experiment: Human Ether-a-go-go-Related Gene (hERG) channel small molecule antagonists: fluorescence cell-based qHTS assay (AID 1671200);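 for activity change, negative = inhibition: hERG-expressing U2OS cells given a thallium stimulus after FluxOR II dye loading; series mostly up to about 77 µM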
Voltage-gated inwardly rectifying potassium channel KCNH2 (Homo sapiens), sequence (Q12809 whole entry, looked up): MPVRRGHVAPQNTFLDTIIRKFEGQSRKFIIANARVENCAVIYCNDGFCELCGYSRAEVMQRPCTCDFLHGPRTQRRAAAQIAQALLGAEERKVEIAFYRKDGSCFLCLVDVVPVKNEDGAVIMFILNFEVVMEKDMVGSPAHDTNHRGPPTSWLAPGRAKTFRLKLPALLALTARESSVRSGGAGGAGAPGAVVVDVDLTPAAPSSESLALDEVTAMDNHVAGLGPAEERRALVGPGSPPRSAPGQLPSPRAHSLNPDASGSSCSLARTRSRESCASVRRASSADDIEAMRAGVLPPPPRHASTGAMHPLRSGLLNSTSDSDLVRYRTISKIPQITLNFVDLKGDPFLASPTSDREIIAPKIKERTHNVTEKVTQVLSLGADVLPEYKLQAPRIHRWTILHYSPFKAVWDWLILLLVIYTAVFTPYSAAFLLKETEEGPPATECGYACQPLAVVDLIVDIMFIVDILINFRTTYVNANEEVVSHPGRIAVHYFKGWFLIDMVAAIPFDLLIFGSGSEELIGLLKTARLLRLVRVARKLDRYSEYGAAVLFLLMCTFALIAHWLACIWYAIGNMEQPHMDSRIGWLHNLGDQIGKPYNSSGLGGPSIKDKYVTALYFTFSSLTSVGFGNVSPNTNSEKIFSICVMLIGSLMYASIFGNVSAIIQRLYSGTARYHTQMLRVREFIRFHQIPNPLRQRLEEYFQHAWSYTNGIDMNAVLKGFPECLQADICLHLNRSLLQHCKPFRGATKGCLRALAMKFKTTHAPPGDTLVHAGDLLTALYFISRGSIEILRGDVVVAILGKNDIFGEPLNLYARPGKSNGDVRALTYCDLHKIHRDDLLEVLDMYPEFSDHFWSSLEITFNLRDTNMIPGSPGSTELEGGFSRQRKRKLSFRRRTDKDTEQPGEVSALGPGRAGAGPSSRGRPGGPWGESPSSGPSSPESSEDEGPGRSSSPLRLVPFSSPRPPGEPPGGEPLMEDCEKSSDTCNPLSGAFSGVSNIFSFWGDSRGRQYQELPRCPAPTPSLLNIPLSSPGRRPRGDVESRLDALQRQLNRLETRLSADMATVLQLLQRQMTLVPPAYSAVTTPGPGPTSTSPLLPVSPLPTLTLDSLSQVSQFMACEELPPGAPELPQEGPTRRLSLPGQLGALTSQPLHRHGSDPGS
Summary of the method: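 Quantitative HTS in hERG-U2OS cells: thallium entry through the channel reports activity, read as continuous 480/540 nm fluorescence over 2 min after stimulus addition.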
Note: nearly all actives have a fitted effect of over 50% in size.
Potency is the fitted concentration of half-maximal effect.

Compound | Potency [1] | Potency [2] | activity change, negative = inhibition [1]
CC(NCCC(c1ccccc1)c1ccccc1)c1ccccc1 (configuration not stated) | inactive | 1.69 µM (active) | 
CCCCCCCOC(=O)c1ccc(O)cc1 | 5.64 µM (active) and 20 µM (active) |  | 
C/C=C/C(=O)Oc1c(CCCCCC(C)C)cc([N+](=O)[O-])cc1[N+](=O)[O-] | 25.2 µM (active) | 21.9 µM (active) | 
O=C(O)CCn1c2c(c3ccccc31)C[C@H](NS(=O)(=O)c1ccc(F)cc1)CC2 | inactive | inactive | 
C/C=C/C=N/NC(=O)c1ccncc1 | inactive | inactive | 
C=CC(=C)CCC=C(C)C | inactive | inactive | 
COCC(=O)O[C@]1(CCN(C)CCCc2nc3ccccc3[nH]2)CCc2cc(F)ccc2[C@@H]1C(C)C | inactive |  | 
Cc1cnccn1 | inactive | inactive | 
Cc1nc(Nc2ncc(C(=O)Nc3c(C)cccc3Cl)s2)cc(N2CCN(CCO)CC2)n1 | inactive | inactive | 
O=c1cccc[nH]1 | inactive | inactive | 
C/C=C/C(=O)C1=C(C)CCCC1(C)C | inactive | inactive | 
C=C[C@](C)(O)CC[C@@H]1[C@@]2(C)CCCC(C)(C)[C@@H]2CC[C@@]1(C)O | 31.7 µM (active) |  | 
COc1ccccc1OCCNCC(O)COc1cccc2[nH]c3ccccc3c12 (configuration not stated) | 8.12 µM (active) |  | 
Nc1cc(Cl)c([N+](=O)[O-])cc1O | 19.9 µM (active) | inactive | 
CCC(C)c1ccccc1 (configuration not stated) | inactive | inactive | 
CCCSS/C(CCO)=C(\C)N(C=O)Cc1cnc(C)nc1N | inactive | 12 µM (active) | 
CNC(=O)c1cc(Oc2ccc(NC(=O)Nc3ccc(Cl)c(C(F)(F)F)c3)cc2)ccn1 | inactive |  | 
CC(CN(C)C)CN1c2ccccc2CCc2ccccc21 (configuration not stated) | inactive | 15.1 µM (active) | 
COc1cc(C(C)C)c2c(c1)S(=O)(=O)N(COc1cc(=O)n3cccc(OCCN4CCCCC4)c3n1)C2=O |  |  | -18.4% [at 23.6 µM]
Cc1c(C)n(Cc2ccccc2)c2ccc(C(=O)OCCN(C)C)cc12 | 10.2 µM (active) | 10.7 µM (active) | 

Compound | Potency [1] | Potency [2] | activity change, negative = inhibition [1]
C[n+]1c2cc(N)ccc2cc2ccc(N)cc21 (tested in a mixture with another compound) | 2.19 µM (active) | inactive | 
Cc1oc(-c2ccccc2)nc1CCOc1ccc(C[C@H](Nc2ccccc2C(=O)c2ccccc2)C(=O)O)cc1 | inactive | inactive | 
CC(C)c1ccc(O)c(C(C)C)c1 | 31.7 µM (active) |  | 
O=C1NCCN1CCN1CCC(c2cn(-c3ccc(F)cc3)c3ccc(Cl)cc23)CC1 | inactive |  | 
CCCCOCC | inactive | inactive | 
CC1CCCCN1CCCOC(=O)c1ccc(OC2CCCCC2)cc1 (configuration not stated) | inactive | 2.68 µM (active) | 
Oc1ccc(-c2ccc(O)cc2)cc1 | 28.4 µM (active) | inactive | 
CCN=c1cc2oc3cc(NCC)c(C)cc3c(-c3ccccc3C(=O)OCC)c-2cc1C | inactive | 2.45 µM (active) and 2.19 µM (active) | 
C=CC(C)(CCC=C(C)C)OC(=O)/C=C/c1ccccc1 (configuration not stated) | 31.7 µM (active) | inactive | 
CCOB(OCC)OCC | inactive | inactive | 
Cc1c(-c2ccc(O)cc2)n(Cc2ccc(OCCN3CCCCCC3)cc2)c2ccc(O)cc12 | inactive |  | 
Clc1ccc(C(c2ccccc2Cl)C(Cl)Cl)cc1 (configuration not stated) | inactive |  | 
C/C=C/c1ccc(OC)c(OC)c1 | 25.2 µM (active) | inactive | 
COc1cc(C(=O)NS(=O)(=O)c2ccccc2C)ccc1Cc1cn(C)c2ccc(NC(=O)OC3CCCC3)cc12 | inactive | inactive | 
O=C1NC2CCCCN2C12CCN(CCCN1c3ccccc3CCc3ccc(Cl)cc31)CC2 (configuration not stated) | inactive | 0.756 µM (active) | 
O=C(c1ccccc1)c1cc(Cl)ccc1O | 12 µM (active) |  | 
CCCCCCCOC(=O)c1ccccc1C(=O)OCCCCCCC | 15.9 µM (active) | inactive | 
CCN=C1C=CC(=C(c2ccc(N(CC)CC)cc2)c2ccc(N(CC)CC)cc2)c2ccccc21 | 25 µM (active) | 0.345 µM (active) | 
COc1cccc(CCc2ccccc2OCC(CN(C)C)OC(=O)CCC(=O)O)c1 (configuration not stated) | 30.9 µM (active) | inactive | 
COc1cc(C=C2CCC/C(=C\c3ccc(O)c(OC)c3)C2=O)ccc1O | inactive | inactive | 

Compound | Potency [1] | Potency [2] | activity change, negative = inhibition [1]
CC=O | 37.2 µM (active) | 4.57 µM (active) | 
CCC1(c2cnc[nH]2)Cc2ccccc2C1 | 8.12 µM (active) | inactive | 
CCCCCCCCCCOCC(O)CN (configuration not stated) | 2.88 µM (active) | 23.9 µM (active) | 
CCCCCCCCCC(=O)N(C)C | 36.1 µM (active) | inactive | 
CCOCN(C(=O)CS(=O)(=O)O)c1c(C)cccc1CC | inactive | inactive | 
Brc1ccccc1-c1ccccc1 | 16.6 µM (active) | 31.4 µM (active) | 
N#CSCSc1nc2ccccc2s1 | 5.64 µM (active) | inactive | 
CCN(CC)CCSC(=O)C(c1ccccc1)c1ccccc1 | 15.5 µM (active) | 2.68 µM (active) | 
O=C(Nc1ccc(Cl)cc1)Nc1ccc(Cl)c(C(F)(F)F)c1 | 25.7 µM (active) | inactive | 
CCc1ccc(C)nc1 | inactive | inactive | 
CCOC(=O)COc1ccc(C)cc1 | 39.9 µM (active) | inactive | 
CC(C)c1cccc(C(C)C)c1N1C(=O)c2ccc(O)cc2C1=O | inactive | inactive | 
CCCCCCCCCCCCOC(=O)c1cc(O)c(O)c(O)c1 | inactive | inactive | 
CCCCCCCC/C=C\CCCCCCCC(=O)NCc1ccc(O)c(OC)c1 | 15.5 µM (active) | inactive | 
Cc1ccc(N)cc1O | 11.1 µM (active) | inactive | 
CC(C(O)c1ccccc1)N(C)CCOC(c1ccccc1)c1ccccc1 (configuration not stated) | inactive | 1.69 µM (active) | 
O=C1C=CC(=O)N1c1ccccc1 | 20 µM (active) | 49 µM (active) | 
CCCCCCCCCCCCCC[n+]1ccccc1 | 71 µM (active) | 5.49 µM (active) | 
CN(C)c1ccc(N=NS(=O)(=O)O)cc1 | 9.45 µM (active) | inactive | 

Reference: PubChem BioAssay (Tox21)
